Most compounds without a hit are left out; they make up all but 0.5% or so of the library.
E coli growth-1: E. coli V3065 growth inhibition, primary screen, counter-screen for AddAB inhibitor project, absorbance, OD600; AID 449728, 2010; 330,000 compounds, 0.27% hits; 18 h; inhibition, % at 11.9 µM;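 active = inhibition above the campaign's mean inhibition across all tested compounds plus 3 SD, cut at about 9.9% in these data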;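 note: uninfected addAB+ strain grown without phage in ampicillin broth; 0% = DMSO wells and 100% = ciprofloxacin 0.95 µg/ml wells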
AddAB inh: growth inhibition of E. coli expressing H. pylori AddAB, primary screen, AddAB inhibitor project, absorbance; inhibition, % at 11.9 µM; 330,000 compounds, 0.29% hits; in the data active = inhibition above about 12%;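 note: 0% = vehicle wells of infected cells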
phage Ecoli inh: growth loss of phage-infected E. coli, primary screen, RecBCD inhibitor project, absorbance, with phage, HTS. 360,000 compounds, 0.26% hits. inhibition, % at 11.9 µM. AID 651602, 2012; in the data active = inhibition above about 11%
E coli growth-2: E. coli growth inhibition, primary screen, OD600; Escherichia coli growth, 23 h; stronger effect = lower value; OD600 absorbance (no concentration beside the values); 330,000 compounds, 0.21% hits; AID 1053175, 2014;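 active = OD600 absorbance below the run mean of sample wells minus 3.6 SD, in any replicate, cut at about 0.56 in these data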
Tat export inh: E. coli Tat export inhibitors, primary screen, MC4100, TorA-mCherry reporter, fluorescence, single point. inhibition, % at 10 µM. 340,000 compounds, 0.036% hits;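 active = mean replicate inhibition at least 50% and at least half of replicates individually reaching 50%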;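 note: exported cargo escapes ClpAP degradation while cytoplasmic cargo is degraded and loses fluorescence; 0% = median of neutral control wells and 100% = median of NaSCN control wells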
* hit, by the source's call; . = no result given.

SMILES | E coli growth-1 | AddAB inh | phage Ecoli inh | E coli growth-2 | Tat export inh
CC1COC(=O)C(CC(=O)OC(C)(C)C)CC=CCC(CC(=O)N(CCO)Cc2ccccc2)C(=O)N1 (stereo unspecified) | . | . | . | 0.65 | .
CN(C)Cc1c(C(=O)NN=Cc2cccs2)nnn1-c1nonc1N | . | . | . | 0.68 | .
CCN(CC)c1ccc(C(=C2C=CC(=[N+](CC)CC)C=C2)c2ccc(N(CC)CC)cc2)cc1 | . | . | -1 | 0.89 | 51*
FC(F)(F)c1cccc(NC(=S)NC2CCCC2)c1 | 3 | 6 | 8 | 0.62 | 1
C#CCOCCOCCOCCNc1nc(N2CCOCC2)nc(N2CCN(C(=O)C(CCCN=C(N)N)n3cc(C(N)C(C)CC)nn3)CC2)n1 (stereo unspecified) | . | . | . | 0.65 | .
Cc1cc(/C=C2\Sc3ccccc3N2C)cc(C)[n+]1CC1CCCO1 (stereo unspecified) | . | . | 3 | 0.46* | -16
CCOc1ccc(NC(=O)COC(=O)CC2CCCCC2)cc1 | -1 | 0 | 12* | 0.69 | -11
CO[C@@]12[C@@H]3N[C@@H]3CN1C1=C(C(=O)C(N)=C(C)C1=O)[C@@H]2COC(N)=O | . | . | 9 | . | 67*
Nc1ccc2oc(-c3cccc(Br)c3)nc2c1 | -1 | -1 | . | 0.69 | -2
COc1ccc(OC)c(C=NNC(=O)c2ccc(N(C)S(=O)(=O)c3ccccc3)cc2)c1 | . | . | . | 0.73 | .
O=C1CSC(=NN=Cc2ccco2)N1c1ccccc1 | . | . | . | 0.62 | .
Cc1ccc(Nc2c(-c3ccccn3)nc3cccc(C)n23)cc1 | 3 | 0 | 6 | 0.28* | -31
COC1C=CO[C@@]2(C)Oc3c(C)c(O)c4c(O)c(c5c(nc6cc(C)ccn65)c4c3C2=O)NC(=O)C(C)=CC=CC(C)C(O)C(C)C(O)C(C)C(OC(C)=O)C1C (stereo partly specified) | . | . | . | 0.062* | .
CCOc1cccc(/C=N/NC(=S)Nc2ccccc2[N+](=O)[O-])c1O | 9 | 12 | 11* | . | -16
O=C(NC(=S)NNC(=O)c1ccccc1O)c1ccc([N+](=O)[O-])cc1 | 16* | 11 | 6 | . | 12
C#CCNC(=O)C1=CC(c2ccc(C(F)(F)F)cc2)CC(OCCCCO)O1 (stereo unspecified) | . | . | . | 0.64 | .
CC1(C)OC2OC(C(=O)NN=Cc3ccccc3F)C3OC(C)(C)OC3C2O1 (stereo unspecified) | . | . | . | 0.74 | .
Oc1c(Br)cc(Br)cc1/C=N/NC(=S)N[C@H]1CC2C=CC1C2 (stereo partly specified) | 10* | 12 | 9 | . | -9
COc1ccc(N(C(C)C(=O)NN=Cc2cc(Br)c(C)o2)S(C)(=O)=O)cc1 (stereo unspecified) | . | . | . | 0.68 | .
O=Nc1c(O)c2ccccc2c2ccccc12 | 6 | 10 | 11* | 0.53 | -9
O=C(CNC(=S)N(CCCN1CCOCC1)Cc1cccs1)NCCN1CCOCC1 | 2 | 5 | 2 | 0.67 | -3
O=[N+]([O-])c1cccc(/C=C/c2nc[nH]c2[N+](=O)[O-])c1 | 11* | 10 | 1 | 0.69 | 5
COc1ccc(NC(=O)c2ccc(Br)o2)cc1 | 2 | 5 | 4 | 0.66 | -18
CCc1ccc(NC(=O)C(=O)NN=C(C)CC(=O)Nc2ccc(OC)cc2)cc1 | . | . | . | 0.68 | .
CO[C@H]1C=CO[C@@]2(C)Oc3c(C)c(O)c4c(O)c(c5c(c4c3C2=O)NC2(CCN(CC(C)C)CC2)N=5)=NC(=O)C(C)=CC=C[C@H](C)[C@H](O)[C@@H](C)[C@@H](O)[C@@H](C)[C@H](OC(C)=O)[C@@H]1C | 102* | 100* | . | . | .
SMILES | E coli growth-1 | AddAB inh | phage Ecoli inh | E coli growth-2 | Tat export inh
O=c1c(=Cc2ccc(O)cc2)sc2n1C(c1ccccc1)C(c1ccccc1)=NN=2 (stereo unspecified) | . | . | . | 0.75 | .
C=CC1c2ccccc2N(S(=O)(=O)c2ccc(C)cc2)C(c2ccccc2)C1(C#N)C#N (stereo unspecified) | . | . | . | 0.73 | .
Cc1cc(OCCCCn2ccnc2)cc(C)c1Cl | -1 | 0 | 4 | 0.5* | 10
O=C(NN=C/C(Br)=C/c1ccccc1)c1ccncc1 | . | . | . | 0.46* | .
CCn1cc(C(=O)NCCc2ccc(Cl)cc2)c(=O)c2ccc(C)nc21 | . | . | 1 | 0.6 | -14
COC1C=CO[C@@]2(C)Oc3c(C)c(O)c4c(O)c(c(C=NN5CCN(C6CCCC6)CC5)c(O)c4c3C2=O)NC(=O)C(C)=CC=CC(C)C(O)C(C)C(O)C(C)C(OC(C)=O)C1C (stereo partly specified) | . | . | . | 0.07* | .
CCOc1ccc(Nc2nc(NCC3CCCO3)c3ccccc3n2)cc1 (stereo unspecified) | 3 | 0 | 6 | 0.49* | -38
COc1ccc(-n2nc(C(=O)NCC(=O)Nc3cccc(NC(C)=O)c3)c3ccccc3c2=O)cc1 | -2 | 1 | -5 | 0.57* | -16
O=C(NCc1nc2ccccc2[nH]1)C1=CC(C2CC2)CC(OCc2ccc(CO)cc2)O1 (stereo unspecified) | . | . | . | 0.68 | .
COC(=O)c1ccc(C23CC4(C2)C(CN(C)C4c2ccccc2)C3c2ccc(C(F)(F)F)cc2)cc1 (stereo unspecified) | . | . | . | 0.7 | .
O=c1c2cc([N+](=O)[O-])ccc2sn1-c1ccccc1 | . | . | 4 | . | .
CCn1cc(C(=O)N[C@H](C)c2ccccc2)c(=O)c2cc(F)c(N3CCN(C)CC3)cc21 | -1 | 2 | -2 | 0.72 | 12
COc1c(N2CC3CCCNC3C2)c(F)cc2c(=O)c(C(=O)O)cn(C3CC3)c12 (stereo unspecified) | . | . | . | 0.058* | .
O=c1[nH]cnc2c1ncn2[C@@H]1C[C@@H](O)[C@H](CO)O1 | -2 | 2 | 1 | 0.61 | -13
Cc1ccnc(NC(=O)c2ccccc2[N+](=O)[O-])c1 | 1 | 2 | 3 | 0.7 | 2
CC(C)Cc1nnc(NC(=O)CCN2C(=O)c3ccccc3C2=O)s1 | 27* | 68* | 1 | 0.72 | -5
CCCOC(=O)C(=CC=Cc1ccco1)NC(=O)c1ccccc1 | . | . | . | 0.66 | .
Cc1ccc(Cl)cc1NC(=O)CC(O)(C(F)(F)F)C(F)(F)F | 11* | 12 | 8 | 0.58 | 16
NC(=NCCCCCCN=C(N)N=C(N)Nc1ccc(Cl)cc1)N=C(N)Nc1ccc(Cl)cc1 | . | . | . | 0.062* | .
NCC(=NO)c1ccc(Cl)cc1Cl | . | . | . | 0.69 | .
O=C(Nc1ccc([N+](=O)[O-])cc1Cl)c1cc(Cl)ccc1O | 0 | -3 | 3 | 0.45* | -22
CC1=NN(C(N)=S)C(=O)C1N=Nc1ccc(C)c(Br)c1 (stereo unspecified) | 13* | 7 | 3 | 0.62 | -18
Brc1ccc(NN=C(N=Nc2nn[nH]n2)c2ccccc2)cc1 | . | . | . | 0.6 | .
N#Cc1ccc(NC(=O)NN2CCCCCC2)cc1 | . | . | 10 | 0.53* | 12
